Unmarked numbers belong to inactive results. Results filed as inconclusive are left out. The source made the active and inactive calls. Unless noted, calls come from the whole dose curve; as a rule, active = well fitted curve in the direction sought with a large enough effect in the repeat runs; inconclusive = weak or mixed curves; inactive = no such curve, though single readings can be large; an effect the other way counts as inactive or inconclusive.

The target of assay [1] is Luciferin 4-monooxygenase (Photinus pyralis) (UniProt P08659). Put plainly: qHTS assay to identify small molecule inhibitors of firefly luciferase (AID 1224835). Note: nearly all actives have a fitted effect of over 25% in size. Note: potency is the fitted concentration of half-maximal effect. An outline of the steps:
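Quantitative HTS format; KM concentrations of both substrates. Purified P. pyralis FLuc activity quantified from luminescence images.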
A general note: Quantitative high-throughput screening tests each substance at several concentrations.

A short description of assay [2]: qHTS assay to identify small molecule agonists of the constitutive androstane receptor (CAR) signaling pathway - cell viability counter screen (AID 1224836). Note: nearly all actives have a fitted effect of over 45% in size. The gist of the method:
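HepG2-CYP2B6-hCAR, 2500 cells/well, 4 h pre-incubation; cpd 15 conc + PK11195 0.75 uM final; 23 h, 37 C/5% CO2; CellTiter-Fluor, fluorescence.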

A short description of assay [3]: qHTS assay to identify small molecule antagonists of the constitutive androstane receptor (CAR) signaling pathway - cell viability counter screen (AID 1224837). Note: nearly all actives have a fitted effect of over 45% in size. The gist of the method:
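Read-out: CellTiter-Fluor fluorescence after 23 hr at 37 C/5% CO2. Cells: HepG2 double-stable for hCAR and CYP2B6-2.2kb. Compounds tested at 15 concentrations in the presence of CITCO, final concentration 50 nM.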

Assay [4] deals with Nuclear receptor subfamily 1 group I member 3 (Homo sapiens) (UniProt Q14994). Put plainly: qHTS assay to identify small molecule antagonists of the constitutive androstane receptor (CAR) signaling pathway (AID 1224838).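 Note: HepG2 cells stably expressing hCAR with CYP2B6 luciferase reporter stimulated by CITCO; nearly all actives have a fitted effect of over 40% in size.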 The gist of the method:
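Read-out: ONE-Glo luciferase luminescence after 30 min at room temperature. HepG2-CYP2B6-hCAR double-stable cells, compounds in 15-point titration plus 50 nM CITCO final, 24 h at 37 C/5% CO2.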

Assay [5] shares this target. Put plainly: qHTS assay to identify small molecule agonists of the constitutive androstane receptor (CAR) signaling pathway (AID 1224839).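 For activation: HepG2 cells stably carrying human CAR and a CYP2B6 luciferase reporter.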 Note: nearly all actives have a fitted effect of over 15% in size. Note: potency is the fitted concentration of half-maximal effect. An outline of the steps:
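HepG2-CYP2B6-hCAR cells, 2500/well, 4 h pre-incubation; compounds 15 conc.; PK11195 0.75 uM final; 24 h, 37 C/5% CO2; ONE-Glo luciferase read.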

Assay [6] can be described thus: qHTS assay to identify small molecule antagonists of the estrogen related receptor signaling pathway with the pleiotropic PPARgamma coactivator (PGC) from Tox21 10K library - cell viability counter screen (AID 1224840; active = well fitted cell-killing curve with a large enough effect in the repeat runs, not every such curve was filed as active; note: nearly all actives have a fitted effect of over 40% in size). An outline of the steps:
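Fluorescence read-out of CellTiter-Fluor viability reagent, added after cells had been exposed to compound in DMSO for 17.5 h at 37 C; 30 min development at 37 C/5% CO2. Cells: PGC/ERR line, 2,000/well.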

A short description of assay [7]: qHTS assay to identify small molecule agonists of the hypoxia (HIF-1) signaling pathway - cell viability counter screen (AID 1224844; calls by dose curve; note: nearly all actives have a fitted effect of over 50% in size). An outline of the steps:
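CellTiter-Glo luminescence read-out, 30 min RT, taken in the same wells as the beta-lactamase HRE reporter assay; HRE-bla ME-180 cells, 0.5% dialyzed FBS, 17 hr compound treatment at 37C, 5% CO2.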

A short description of assay [8]: qHTS assay to identify small molecule agonists of H2AX (AID 1224845; active = well fitted activation curve with a large enough effect in the signal ratio in the repeat runs, not every such curve was filed as active; the % refers to the signal ratio). The gist of the method:
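Wild-type CHO-K1 cells plated overnight, then exposed 3 hr at 37C to compounds at 15 concentrations (0.76% DMSO). Lysed, then HTRF anti-pH2AX(S139)-cryptate/anti-H2AX-d2 detection after 24 hr at room temperature; emissions 665 and 620 nm.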

A short description of assay [9]: qHTS assay to identify small molecule agonists of H2AX - cell viability counter screen (AID 1224847; calls by dose curve; note: top concentration of the series differs between compounds; nearly all actives have a fitted effect of over 30% in size). An outline of the steps: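 Cells plated first: CHO-K1, 1000 per well in 10% FBS medium, incubated overnight at 37C. Then 15-point compound titration added (final DMSO 0.76%) for 3 hr. Finally CellTiter-Glo added and luminescence read.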
Assay [10] can be described thus: qHTS RealTime-Glo MT Cell Viability Assay in HepG2 cells - 24 hour (AID 1224867). Note: nearly all actives have a fitted effect of over 50% in size. The gist of the method:
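Luminescence read-out: viable HepG2 cells reduce a prosubstrate to a NanoLuc substrate, giving a signal proportional to live cell number. Reads taken at 0, 8, 16, 24, 32 and 40 h of compound exposure at 37 C.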

A short description of assay [11]: qHTS RealTime-Glo MT Cell Viability Assay in HEK293 cells - 32 hour (AID 1224868). For activity change, negative = cytotoxic: top concentration of the series differs between compounds. Note: nearly all actives have a fitted effect of over 50% in size. Note: potency is the fitted concentration of half-maximal effect. The gist of the method: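 Nonlytic real-time viability readout: viable cells convert prosubstrate to NanoLuc substrate, giving luminescence proportional to live cell number. HEK293, 600 cells/well, compound added after 5 h, continuous culture at 37 C.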
Assay [12] in a line: A CellTox Green Cytotoxicity Assay to monitor cytotoxicity in HEK293 cells - 0 hour (AID 1224869). Note: nearly all actives have a fitted effect of over 50% in size. An outline of the steps: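 Read-out: fluorescence of a cell-impermeant cyanine dye staining DNA of dead cells, proportional to cytotoxicity. HEK293, 600 cells/well with reagent, compound (23 nL DMSO) added after 5 h; reads at 0, 8, 16, 24, 32, 40 h.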
A short description of assay [13]: qHTS RealTime-Glo MT Cell Viability Assay in HepG2 cells - 40 hour (AID 1224870). Note: nearly all actives have a fitted effect of over 50% in size. An outline of the steps:
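HepG2 cells mixed with RealTime-Glo MT reagents (NanoLuc plus cell-permeant prosubstrate) were seeded at 600 cells/well, incubated 5 h at 37 C/5% CO2, then pinned with compounds in DMSO; nonlytic luminescence tracked viability during 40 h treatment.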

Assay [14] concerns the target Thyrotropin receptor (Homo sapiens) (UniProt P16473). Put plainly: qHTS assay to identify small molecule agonists of the thyroid stimulating hormone receptor (TSHR) signaling pathway (AID 1224843; calls by dose curve; note: nearly all actives have a fitted effect of over 45% in size). An outline of the steps: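 Using 15 concentrations per compound in triplicate, cAMP production was monitored in TSHR-HEK293 cells after 30 min compound incubation at RT; HTRF reagents followed, with fluorescence intensity recorded after 1 h.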

The nature of assay [15]: qHTS assay to identify small molecule agonists of the hypoxia (HIF-1) signaling pathway (AID 1224846; active = well fitted activation curve with a large enough effect in the signal ratio in the repeat runs, not every such curve was filed as active; the % refers to the signal ratio). The gist of the method: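 Beta-lactamase FRET read-out (CCF4-AM substrate) from ME-180 cells carrying an HRE-driven bla reporter, after 17 hrs compound exposure at 37C/5% CO2. Cells were seeded at 2,000 per well in 0.5% dialyzed FBS medium and preincubated 5 hrs.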
A short description of assay [16]: qHTS assay to identify small molecule antagonists of the estrogen related receptor signaling pathway with the pleiotropic PPARgamma coactivator (PGC) from Tox21 10K library (AID 1224841; call rule not given here; note: potency is the fitted concentration of half-maximal effect). The gist of the method: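 Luminescence read-out (One-Glo luciferase reagent, 30 min at room temperature) from PGC/ERR cells exposed to DMSO-dissolved test compounds for 18 h at 37 C; cells, 2,000 per well, had been preincubated 6 h before compound transfer.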

Assay [17] is described as follows: qHTS assay to identify small molecule agonists of the estrogen related receptor signaling pathway with the pleiotropic PPARgamma coactivator (PGC) from Tox21 10K library (AID 1224842). Note: nearly all actives have a fitted effect of over 15% in size. Note: potency is the fitted concentration of half-maximal effect. An outline of the steps: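 PGC/ERR reporter cells (NTP line) were seeded 2,000 per well, rested 6 h at 37 C/5% CO2, then pin-dosed with compounds in DMSO for 18 h at 37 C; luciferase read by One-Glo luminescence after 30 min at room temperature.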

Assay [18] can be described thus: qHTS assay to identify small molecule antagonists of the estrogen related receptor (ERR) signaling pathway from Tox21 library (AID 1224848). Note: nearly all actives have a fitted effect of over 50% in size. Note: potency is the fitted concentration of half-maximal effect. The gist of the method:
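Tox21 10K compounds in DMSO tested for ERR pathway antagonism in NTP's ERR cell line; 18 h, 37 C exposure; ONE-Glo luminescence.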

Assay [19] is described as follows: qHTS assay to identify small molecule agonists of the estrogen related receptor (ERR) signaling pathway from Tox21 library (AID 1224849; calls by dose curve; note: nearly all actives have a fitted effect of over 15% in size). The note with it: ERR reporter cell line, ONE-Glo luciferase, 18 h; at 92.4 µM (top of the series) unless noted. An outline of the steps:
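Luminescence readout (ONE-Glo, 30 min RT) after 18 h compound exposure at 37 C of NTP-supplied ERR reporter cells; cells were plated 6 h before compound addition by pin tool.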

Assay [20] is described as follows: qHTS assay to identify small molecule antagonists of the estrogen related receptor (ERR) signaling pathway from Tox21 library - cell viability counter screen (AID 1224834). Note: nearly all actives have a fitted effect of over 30% in size. The gist of the method:
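Multiplexed viability counter screen in ERR cells: 17.5 h compound exposure at 37 C, CellTiter-Fluor added, 30 min at 37 C/5% CO2, fluorescence read.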
% is set by controls: 0 for no effect and ±100 for the full control effect.

Chain of Thyrotropin receptor (Homo sapiens) (P16473 whole entry, looked up): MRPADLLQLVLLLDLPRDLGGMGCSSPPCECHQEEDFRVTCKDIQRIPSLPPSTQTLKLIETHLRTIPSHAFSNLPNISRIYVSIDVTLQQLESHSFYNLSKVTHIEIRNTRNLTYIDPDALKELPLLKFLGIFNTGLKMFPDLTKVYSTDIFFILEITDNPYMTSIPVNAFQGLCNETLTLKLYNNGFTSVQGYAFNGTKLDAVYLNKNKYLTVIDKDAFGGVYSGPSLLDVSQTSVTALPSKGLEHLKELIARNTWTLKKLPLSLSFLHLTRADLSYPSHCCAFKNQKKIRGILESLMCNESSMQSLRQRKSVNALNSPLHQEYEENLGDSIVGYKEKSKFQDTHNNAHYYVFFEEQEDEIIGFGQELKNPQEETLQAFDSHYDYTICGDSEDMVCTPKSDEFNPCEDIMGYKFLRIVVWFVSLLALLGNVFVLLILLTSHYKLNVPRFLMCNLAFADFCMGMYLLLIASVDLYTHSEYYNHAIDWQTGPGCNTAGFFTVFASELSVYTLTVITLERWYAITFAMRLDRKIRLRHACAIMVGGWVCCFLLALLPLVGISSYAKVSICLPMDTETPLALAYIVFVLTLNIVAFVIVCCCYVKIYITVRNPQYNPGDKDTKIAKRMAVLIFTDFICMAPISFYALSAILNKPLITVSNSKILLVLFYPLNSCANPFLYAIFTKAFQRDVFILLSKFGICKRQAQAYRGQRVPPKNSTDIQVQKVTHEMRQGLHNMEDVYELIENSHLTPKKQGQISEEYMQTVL
Chain of Luciferin 4-monooxygenase (Photinus pyralis) (P08659 whole entry, looked up): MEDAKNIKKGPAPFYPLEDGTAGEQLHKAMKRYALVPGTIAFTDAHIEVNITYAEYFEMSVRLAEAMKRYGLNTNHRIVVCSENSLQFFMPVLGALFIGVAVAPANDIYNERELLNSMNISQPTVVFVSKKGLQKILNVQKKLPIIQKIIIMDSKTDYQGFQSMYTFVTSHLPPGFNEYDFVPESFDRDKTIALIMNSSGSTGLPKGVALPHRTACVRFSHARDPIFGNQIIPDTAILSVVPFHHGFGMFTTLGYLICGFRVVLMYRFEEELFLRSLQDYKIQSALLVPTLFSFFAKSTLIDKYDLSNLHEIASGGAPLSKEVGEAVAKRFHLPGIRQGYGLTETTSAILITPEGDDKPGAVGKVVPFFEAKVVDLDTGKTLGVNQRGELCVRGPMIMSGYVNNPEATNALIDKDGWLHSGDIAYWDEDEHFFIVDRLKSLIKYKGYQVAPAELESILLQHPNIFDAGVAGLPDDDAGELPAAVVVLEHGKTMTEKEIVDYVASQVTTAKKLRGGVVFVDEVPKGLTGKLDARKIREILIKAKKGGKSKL
Chain of Nuclear receptor subfamily 1 group I member 3 (Homo sapiens) (Q14994 whole entry, looked up): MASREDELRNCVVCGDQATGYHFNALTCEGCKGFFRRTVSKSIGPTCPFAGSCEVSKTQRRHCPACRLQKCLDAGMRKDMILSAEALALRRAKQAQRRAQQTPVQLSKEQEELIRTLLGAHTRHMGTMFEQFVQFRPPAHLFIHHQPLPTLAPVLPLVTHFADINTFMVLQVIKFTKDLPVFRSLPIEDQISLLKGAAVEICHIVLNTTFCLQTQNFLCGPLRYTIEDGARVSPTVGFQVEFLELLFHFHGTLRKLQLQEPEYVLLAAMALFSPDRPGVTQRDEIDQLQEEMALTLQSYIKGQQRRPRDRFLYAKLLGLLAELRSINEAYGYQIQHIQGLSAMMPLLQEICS

On to `COC(=O)Cc1cccc2ccccc12`, for which the Potency result in [1], in assay [2], in [3], in assay [4], in assay [6] and in assay [7] was “inactive” throughout. In addition, the Potency result in [8], in assay [9], in assay [11], in assay [12] and in assay [13] was “inactive” in each case. For the same compound, the Potency in assay [5] was 34.4 µM (active). Moreover, the compound was called inactive in [10].

As for `CO[C@@H]1COCC[C@@H]1N[C@@H]1CC[C@@](C(=O)N2CCc3ncc(C(F)(F)F)cc3C2)(C(C)C)C1`, the Potency entry in assay [1], in assay [2], in [3], in assay [4], in assay [5] and in assay [6] was “inactive” in each case. Besides, the Potency result in assay [14], in [7], in assay [9], in [12] and in assay [13] was “inactive” throughout. Further, the outcome in assay [15] and in assay [10] was inactive. The Potency in [11] was 15.4 µM (active).

As to `Nc1ccc(-c2ccc(F)cc2)cc1`, the Potency was 31.7 µM (active) in [1], 27.3 µM (active) in assay [5] and 5.45 µM (active) in assay [17]. In addition, the Potency result in assay [2], in [3], in assay [4], in [6], in [16] and in [7] was “inactive” in each case. For the same compound, the Potency entry in assay [8], in [18], in assay [11], in assay [12] and in assay [13] was “inactive” throughout. The compound was classed as inactive in assay [15] and in [10]. In assay [19], the activity change, positive = activation is 52% (active).

For the compound `Sc1nc(S)nc(S)n1`, the Potency entry in assay [20], in assay [2], in assay [3], in assay [6], in [16] and in assay [17] was “inactive” in each case. In addition, the Potency result in assay [14], in assay [7], in assay [8], in assay [9], in assay [11] and in [12] was “inactive” each time. Moreover, the Potency result in assay [13] was “inactive”. The call in [15] and in assay [10] was inactive. The activity change, positive = activation in assay [19] was -29.2% [at 42.5 µM].

Take `Nc1cccc2c(=O)[nH][nH]c(=O)c12`: the Potency result in assay [1], in assay [2], in [3], in [4], in [5] and in assay [6] was “inactive” throughout. Moreover, the Potency result in assay [17], in assay [14], in assay [7], in assay [9], in assay [11] and in [12] was “inactive” throughout. Also, the Potency result in assay [13] is “inactive”. In addition, the figures for the Potency in [16] and in assay [18] were 61.4 µM (active) and 48.8 µM (active), respectively. The compound was called inactive in assay [15] and in assay [10]. In addition, the activity change, positive = activation in assay [19] is -53.6%.

For the compound `CCCCCCCCCCCCCCCCCCCl`, in assay [1], the activity change, negative = inhibition is 2.69% [at 10.5 µM]. In addition, the viability change, negative = cytotoxic in [2] is 3.36% [at 8.39 µM]; in [6], 10.7% [at 8.39 µM]. Besides, the activity change, negative = cytotoxicity was 3.1% [at 8.39 µM] in assay [3], 0.227% [at 6.97 µM] in assay [7], 2.91% [at 14 µM] in assay [9] and 1.13% [at 6.97 µM] in assay [10]. Moreover, the values for the activity, negative = inhibition in assay [16] and in assay [18] were 20.1% [at 8.39 µM] and 23.3% [at 8.39 µM], respectively. Besides, the activation in assay [17] is 1.05% [at 8.39 µM]; in assay [14] it was -0.25% [at 8.39 µM]; in assay [15] it was 0.175% [at 7.01 µM]. Moreover, in [8], the activation (H2AX phosphorylation) is -0.95% [at 14 µM]. In addition, in assay [11], the activity change, negative = cytotoxic is -2.36% [at 6.97 µM]. For the same compound, the cytotoxicity in [12] is 0.805% [at 6.97 µM].

`COC(=O)C(C)(C)C`: the Potency result in [1], in [2], in assay [3], in [5], in assay [6] and in [16] was “inactive” throughout. Further, the Potency entry in assay [17], in assay [14], in [8], in [9] and in [18] was “inactive” each time. Moreover, the compound was classed as inactive in assay [15] and in [10]. Also, the activity change, positive = activation in assay [19] is -7.89%.

Values taken from PubChem BioAssay (Tox21).
